In the supplement of paper PMC12494721:
Structures can show the parent of a compound that is named as a salt.

Columns and labels:
Details in all cases: incubation time: 27 h, anaerobic, 37 °C;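 for the amine columns active = adjusted P below 0.05 in both replicates with a change the same way and a mean fold change under 0.8 or over 1.25; inactive = the rest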
[1] = test system: Clostridium sporogenes DSM 1664; assay: growth (OD595) fold change vs plate DMSO controls (fold change (ratio)); higher = more growth
Procedure, shortened: (§1)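 Growth is expressed as the fold change relative to the median of the DMSO control wells on each plate. Cultures in mGAM were grown anaerobically in 96-well plates for 27 h at 37 °C, shaken, and read at 595 nm. Readings were blank-subtracted, corrected for compound background with 20 µM compound solutions in water, and converted to OD with a calibration factor of 5. Fold changes above 1.5 were set to NA, and each value is the mean of 2 biological replicates.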

Escherichia coli IAI1 [2] = assay: as above
Procedure, shortened: as §1

[3] = test system: Klebsiella aerogenes DSM 30053; assay: as above
Procedure, shortened: as §1

[4] = test system: Ruminococcus gnavus DSM 108212; assay: as above
Procedure, shortened: as §1

[5] = test system: Klebsiella aerogenes DSM 30053; assay: fold change of Histamine concentration vs plate DMSO controls (fold change (ratio)); higher = more amine produced, active = hit call of the paper (significant change in both replicates, either direction)
Procedure, shortened: (§2)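 Extracts of whole anaerobic mGAM cultures were analysed for amines by LC–triple-quadrupole MS with dynamic MRM and external calibration curves, with drift corrected within batch. Four gut strains were grown at 37 °C for 27 h in 80 µL wells with compounds at 20 µM final, sweeteners at 50 µM final. Each value expresses fold change over plate DMSO controls. The average of 2 biological replicates is shown.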

[6] = test system: Clostridium sporogenes DSM 1664; assay: fold change of Tryptamine concentration vs plate DMSO controls (fold change (ratio)); higher = more amine produced, active = hit call of the paper (significant change in both replicates, either direction)
Procedure, shortened: as §2

[7] = test system: Ruminococcus gnavus DSM 108212; assay: as above
Procedure, shortened: as §2

Escherichia coli IAI1 [8] = assay: fold change of Putrescine concentration vs plate DMSO controls (fold change (ratio)); higher = more amine produced, active = hit call of the paper (significant change in both replicates, either direction)
Procedure, shortened: as §2

[9] = test system: Klebsiella aerogenes DSM 30053; assay: as above
Procedure, shortened: as §2

Escherichia coli IAI1 [10] = assay: fold change of Cadaverine concentration vs plate DMSO controls (fold change (ratio)); higher = more amine produced, active = hit call of the paper (significant change in both replicates, either direction)
Procedure, shortened: as §2

[11] = test system: Klebsiella aerogenes DSM 30053; assay: as above
Procedure, shortened: as §2

[12] = test system: Ruminococcus gnavus DSM 108212; assay: fold change of 2-Phenylethylamine concentration vs plate DMSO controls (fold change (ratio)); higher = more amine produced, active = hit call of the paper (significant change in both replicates, either direction)
Procedure, shortened: as §2

Row | Compound | growth [1] | growth (Escherichia coli IAI1 [2]) | growth [3] | growth [4] | fold change of Histamine concentration [5] | fold change of Tryptamine concentration [6] | fold change of Tryptamine concentration [7] | fold change of Putrescine concentration (Escherichia coli IAI1 [8]) | fold change of Putrescine concentration [9] | fold change of Cadaverine concentration (Escherichia coli IAI1 [10]) | fold change of Cadaverine concentration [11] | fold change of 2-Phenylethylamine concentration [12]
1 | CN(C)CC/C=C1/c2ccccc2COc2ccc(CC(=O)O)cc21 [Olopatadine hydrochloride] (20 µM) | 1.01 | 0.978 | 1.01 | 0.955 | 1 (inactive) | 0.968 (inactive) | 1.03 (inactive) | 1.01 (inactive) | 1 (inactive) | 0.995 (inactive) | 1 (inactive) | 1.04 (inactive)
2 | O=C(O)c1cc(-c2ccc(F)cc2F)ccc1O [Diflunisal] (20 µM) | 1.05 | 0.978 | 0.985 | 1.22 | 1.02 (inactive) | 1.01 (inactive) | 1.02 (inactive) | 1.07 (inactive) | 0.988 (inactive) | 1.02 (inactive) | 0.994 (inactive) | 1.1 (inactive)
3 | N#Cc1cc(NC(=O)C(=O)O)c(Cl)c(NC(=O)C(=O)O)c1 [Lodoxamide] (20 µM) | 1.02 | 1.15 | 1.01 | 1.12 | 0.985 (inactive) | 1.05 (inactive) | 0.986 (inactive) | 1.17 (inactive) | 1.01 (inactive) | 0.977 (inactive) | 0.997 (inactive) | 0.934 (inactive)
4 | Cc1nn(C)c(Oc2ccccc2)c1/C=N/OCc1ccc(C(=O)OC(C)(C)C)cc1 (20 µM) | 1.15 | 1.03 | 1.02 | 0.998 | 0.993 (inactive) | 0.918 (inactive) | 1.04 (inactive) | 1.02 (inactive) | 1.06 (inactive) | 0.987 (inactive) | 1.03 (inactive) | 0.974 (inactive)
5 | Nc1ccc2cc3ccc(N)cc3nc2c1 [Proflavine hemisulfate] (20 µM) | 1.13 | 0.951 | 1 | 1.02 | 0.816 (inactive) | 1 (inactive) | 0.861 (inactive) | 1.03 (inactive) | 0.963 (inactive) | 1.16 (inactive) | 0.982 (inactive) | 0.861 (inactive)
6 | OC[C@H]1O[C@@](CO)(O[C@H]2O[C@H](CO)[C@@H](O)[C@H](O)[C@H]2O)[C@@H](O)[C@@H]1O [Sucrose] (50 µM) | 1.08 | 0.938 | 1.09 | 1.12 | 0.917 (inactive) | 1.07 (inactive) | 1.08 (inactive) | 1 (inactive) | 0.977 (inactive) | 0.964 (inactive) | 1.05 (inactive) | 1.12 (inactive)
7 | C[C@@H](NCCCc1cccc(C(F)(F)F)c1)c1cccc2ccccc12 [Cinacalcet hydrochloride] (20 µM) | 0.918 | 1.02 | 1.03 | 1.2 | 0.977 (inactive) | 0.995 (inactive) | 0.807 (inactive) | 1.11 (inactive) | 1.01 (inactive) | 0.693 (inactive) | 0.999 (inactive) | 0.946 (inactive)
8 | CC(=O)OCC(=O)[C@@]1(O)CC[C@H]2[C@@H]3CCC4=CC(=O)CC[C@]4(C)[C@@]3(F)[C@@H](O)C[C@@]21C [Fludrocortisone acetate] (20 µM) | 0.949 | 1.09 | 1.03 | 1.06 | 1.01 (inactive) | 1 (inactive) | 1.01 (inactive) | 1.09 (inactive) | 1 (inactive) | 1.02 (inactive) | 1 (inactive) | 0.966 (inactive)
9 | CN[C@@H]1[C@H](O)[C@H](NC)[C@H]2O[C@@]3(O)C(=O)C[C@@H](C)O[C@H]3O[C@@H]2[C@H]1O [Spectinomycin dihydrochloride] (20 µM) | 1.04 | 0.864 | 0.93 | 0.692 | 0.762 (inactive) | 0.992 (inactive) | 0.991 (inactive) | 0.796 (inactive) | 1.08 (inactive) | 0.95 (inactive) | 1.02 (inactive) | 0.991 (inactive)
10 | CCN(CC)C(=S)SSC(=S)N(CC)CC [Disulfiram] (20 µM) | 1.03 | 0.988 | 0.991 | 1.38 | 1.06 (inactive) | 0.992 (inactive) | 1 (inactive) | 1.09 (inactive) | 1.03 (inactive) | 0.969 (inactive) | 1 (inactive) | 0.955 (inactive)
11 | Cc1nc2ccccn2c(=O)c1CCN1CCC(C(=O)c2ccc(F)cc2)CC1 [Pirenperone] (20 µM) | 0.963 | 1.01 | 1.01 | 1.05 | 1.06 (inactive) | 0.996 (inactive) | 0.997 (inactive) | 0.995 (inactive) | 1.01 (inactive) | 1.03 (inactive) | 0.983 (inactive) | 0.969 (inactive)
12 | CN(C)C(=O)C(CCN1CCC(O)(c2ccc(Cl)cc2)CC1)(c1ccccc1)c1ccccc1 [Loperamide hydrochloride] (20 µM) | 1.1 | 1.04 | 1.05 | 0.853 | 0.935 (inactive) | 0.976 (inactive) | 0.949 (inactive) | 1 (inactive) | 0.963 (inactive) | 1.02 (inactive) | 1.02 (inactive) | 0.915 (inactive)
13 | COc1cc(C(=O)NCc2ccc(OCCN(C)C)cc2)cc(OC)c1OC [Trimethobenzamide hydrochloride] (20 µM) | 1.13 | 1.08 | 0.972 | 1.04 | 0.877 (inactive) | 1.12 (inactive) | 1.04 (inactive) | 1.05 (inactive) | 0.835 (inactive) | 1.02 (inactive) | 0.903 (inactive) | 1.05 (inactive)
14 | CCN1C(=O)NC(c2ccccc2)C1=O (stereo not given) [Ethotoin] (20 µM) | 0.983 | 0.999 | 0.982 | 1.14 | 1.06 (inactive) | 0.942 (inactive) | 0.879 (inactive) | 0.991 (inactive) | 0.991 (inactive) | 0.999 (inactive) | 0.981 (inactive) | 0.855 (inactive)
15 | CCc1oc2ccccc2c1C(=O)c1cc(Br)c(O)c(Br)c1 [Benzbromarone] (20 µM) | 0.813 | 0.959 | 0.986 | 0.873 | 0.958 (inactive) | 0.706 (active) | 0.722 (active) | 0.989 (inactive) | 0.994 (inactive) | 1.04 (inactive) | 0.998 (inactive) | 0.763 (active)
16 | C=CCOC(Cn1ccnc1)c1ccc(Cl)cc1Cl (stereo not given) [Enilconazole] (20 µM) | 1.05 | 0.989 | 0.991 | 0.919 | 0.966 (inactive) | 1.19 (inactive) | 1.15 (inactive) | 0.862 (inactive) | 1.01 (inactive) | 0.939 (inactive) | 1.13 (inactive) | 1.56 (active)
17 | Cc1c(Cl)cccc1Nc1ncccc1C(=O)O [Clonixin lysinate] (20 µM) | 1.13 | 1.07 | 1.02 | 1.43 | 1.01 (inactive) | 0.959 (inactive) | 1.01 (inactive) | 1.1 (inactive) | 1.03 (inactive) | 0.96 (inactive) | 1.04 (inactive) | 1.01 (inactive)
18 | C[C@]12CC[C@@H]3c4ccc(O)cc4C[C@@H](CCCCCCCCC[S+]([O-])CCCC(F)(F)C(F)(F)F)[C@H]3[C@@H]1CC[C@@H]2O (stereo not given in full) [Fulvestrant] (20 µM) | 1.25 | 1.06 | 1.03 | 1.13 | 0.97 (inactive) | 0.98 (inactive) | 1.2 (inactive) | 0.954 (inactive) | 0.979 (inactive) | 0.974 (inactive) | 1.02 (inactive) | 1.21 (inactive)
19 | Nc1nc(CC(=O)Nc2ccc(CCNC[C@H](O)c3ccccc3)cc2)cs1 [Mirabegron] (20 µM) | 1.09 | 1.01 | 1.13 | 0.987 | 0.931 (inactive) | 1.02 (inactive) | 0.999 (inactive) | 0.977 (inactive) | 1.01 (inactive) | 1.06 (inactive) | 1.01 (inactive) | 1.05 (inactive)
20 | NCc1ccc(S(N)(=O)=O)cc1 [Mafenide hydrochloride] (20 µM) | 1.13 | 1 | 1.04 | 0.971 | 1.08 (inactive) | 0.888 (inactive) | 0.773 (inactive) | 1 (inactive) | 1.02 (inactive) | 1.04 (inactive) | 0.987 (inactive) | 0.755 (inactive)
21 | OCCN1CCN(CCCN2c3ccccc3Sc3ccc(C(F)(F)F)cc32)CC1 [Fluphenazine dihydrochloride] (20 µM) | 1.03 | 1.13 | 1.05 | 0.85 | 0.925 (inactive) | 1.22 (inactive) | 0.878 (inactive) | 1.09 (inactive) | 0.982 (inactive) | 1.11 (inactive) | 1.03 (inactive) | 0.869 (inactive)
22 | CCCCc1ccc2[nH]c(NC(=O)OC)nc2c1 [Parbendazole] (20 µM) | 1.04 | 1.04 | 1.02 | 1.25 | 1.11 (inactive) | 0.953 (inactive) | 0.998 (inactive) | 0.98 (inactive) | 1.07 (inactive) | 0.981 (inactive) | 1.03 (inactive) | 1.02 (inactive)
23 | CCOC(=O)C1=C[C@]2(CC)CCCN3CCc4c(n1c1ccccc41)[C@@H]32 [Vinpocetine] (20 µM) | 0.883 | 0.979 | 1.03 | 1.14 | 0.922 (inactive) | 0.964 (inactive) | 0.955 (inactive) | 0.995 (inactive) | 1.02 (inactive) | 1.02 (inactive) | 1.02 (inactive) | 0.972 (inactive)
24 | O=C(NCCCN1CCOCC1)c1ccc(Cl)cc1 [Eprobemide] (20 µM) | 1.11 | 1.1 | 1.07 | 1.04 | 0.982 (inactive) | 1.02 (inactive) | 1.06 (inactive) | 0.929 (inactive) | 0.934 (inactive) | 0.942 (inactive) | 1.05 (inactive) | 1.12 (inactive)
25 | Cc1c(-c2ccccc2)oc2c(C(=O)OCCN3CCCCC3)cccc2c1=O [Flavoxate hydrochloride] (20 µM) | 1.09 | 1.01 | 1.06 | 1.14 | 1.01 (inactive) | 1.05 (inactive) | 1.03 (inactive) | 1 (inactive) | 1 (inactive) | 1.03 (inactive) | 1 (inactive) | 1.02 (inactive)
